The list is not random: actives were taken first. Their share in the collection is about 4%.
Shn3 3UTR inh: Schnurri-3 reporter inhibition in Clone20 osteoblasts; inhibition, % at 12.5 µM; 360,000 tested, 0.52% active; Clone20 osteoblast Shn3 3'UTR firefly luciferase, 24 h; AID 588674;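 active = mean inhibition of at least 75% with every replicate also reaching 75%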;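 note: 0% = median of neutral control wells and 100% = pilot-screen positive control compound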
Gli-Sufu antag: blocks Gli-Sufu signaling in a luciferase reporter | inhibition, % at 5 µM | AID 588413 | Sufu-KO-LIGHT fibroblasts, Gli luciferase reporter luminescence | 340,000 tested, 0.74% active;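 active = inhibition above about 55%, limit read from the data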;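 note: 0% = DMSO-treated cells and 100% = wells with medium but no cells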
Beta apoptosis: blocks beta cell apoptosis; INS-1E cytokine-induced death, ATP luminescence, 48 h; percent of positive-control rescue, neutral wells zero; 300,000 tested, 0.8% active; protection from apoptosis, % (test concentration not listed);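 active = Every replicate reaches about 75%, or at least half do and their mean reaches it too, limit read from the data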;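 note: 0% = cytokine-treated negative control wells and 100% = positive control rescue; higher means more ATP so stronger rescue from cytokine killing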
PAX8 inh HTS: lowers PAX8-driven luciferase in RMG-I cells | RMG-I TPO-luciferase reporter, SteadyGlo, 24 h | AID 652154 | 360,000 tested, 1.2% active | inhibition, % at 12.6 µM;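 active = mean replicate inhibition at least 60% with every replicate also reaching 60%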;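 note: luciferase light reporting Pax8 driven TPO promoter activity; plate controls were median of neutral control wells for no effect and mitoxantrone controls for full effect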
CSC inhib: cancer stem cell inhibition; 300,000 tested, 1.1% active; inhibition, % at 7.5 µM; cancer stem cell-like cells viability, luminescence; in the data active = inhibition above about 75%; tested in HMLE shEcad cells
Mdm2-MdmX inh: human Mdm2/MdmX binding inhibition; O15151+Q00987; SaOS-2 split-luciferase Mdm2/MdmX complementation, luminescence; inhibition, % at 8 µM; 330,000 tested, 3% active; AID 485346;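 active = inhibition of at least 50% at 8 µM in the primary screen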
Target sequence (O15151 whole entry, looked up): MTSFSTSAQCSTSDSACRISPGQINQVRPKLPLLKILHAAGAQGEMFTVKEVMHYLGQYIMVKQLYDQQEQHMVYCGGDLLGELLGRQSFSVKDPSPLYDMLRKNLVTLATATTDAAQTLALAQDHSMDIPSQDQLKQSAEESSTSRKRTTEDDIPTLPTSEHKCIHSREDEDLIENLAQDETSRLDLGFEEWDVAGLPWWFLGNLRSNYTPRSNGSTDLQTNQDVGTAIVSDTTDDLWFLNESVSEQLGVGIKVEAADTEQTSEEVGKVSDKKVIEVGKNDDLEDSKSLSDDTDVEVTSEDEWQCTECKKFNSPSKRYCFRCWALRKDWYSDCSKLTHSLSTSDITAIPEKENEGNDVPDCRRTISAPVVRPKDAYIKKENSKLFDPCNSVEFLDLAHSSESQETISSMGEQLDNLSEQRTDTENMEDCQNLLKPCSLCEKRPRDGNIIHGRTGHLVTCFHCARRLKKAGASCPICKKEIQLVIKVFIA
Target sequence (Q00987 whole entry, looked up): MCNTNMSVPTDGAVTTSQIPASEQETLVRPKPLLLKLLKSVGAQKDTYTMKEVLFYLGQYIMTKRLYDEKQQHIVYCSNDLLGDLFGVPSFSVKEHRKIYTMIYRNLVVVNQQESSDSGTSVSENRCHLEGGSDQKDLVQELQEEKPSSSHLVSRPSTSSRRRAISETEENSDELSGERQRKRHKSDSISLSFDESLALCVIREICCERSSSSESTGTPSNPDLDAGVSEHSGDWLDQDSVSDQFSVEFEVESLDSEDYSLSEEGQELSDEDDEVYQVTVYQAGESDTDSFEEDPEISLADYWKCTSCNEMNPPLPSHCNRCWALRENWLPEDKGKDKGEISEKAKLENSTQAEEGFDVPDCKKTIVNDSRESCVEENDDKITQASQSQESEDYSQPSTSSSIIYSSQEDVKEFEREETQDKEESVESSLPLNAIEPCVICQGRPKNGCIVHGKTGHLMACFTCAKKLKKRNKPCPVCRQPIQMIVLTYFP
Active calls of the source: *; . = no result shown; ! = a repeat was not active.

SMILES	Shn3 3UTR inh	Gli-Sufu antag	Beta apoptosis	PAX8 inh HTS	CSC inhib	Mdm2-MdmX inh
C=CC(=O)N1C/C(=C/c2ccc(F)cc2)C(=O)/C(=C\c2ccc(F)cc2)C1	90.6*	11.5	.	99.7*	.	.
O=C(Nc1ccc(C(F)(F)F)cc1)N1C[C@@H]2N[C@H](C1)C2c1ccc(/C=C/c2ccccc2)cc1 (stereo partly drawn)	.	.	.	90.4*!	.	.
C[C@H]1CN([C@@H](C)CO)C(=O)c2cc(NS(C)(=O)=O)ccc2O[C@@H]1CN(C)Cc1ccc(Cl)c(Cl)c1	.	.	.	-1.6	.	.
C[C@@H]1CN([C@H](C)CO)C(=O)c2cc(NC(=O)Nc3ccc(F)cc3)ccc2O[C@@H](C)CCCCO[C@H]1CN(C)S(=O)(=O)c1ccc(Cl)cc1	16.6	.	.	76.1*	.	.
C[C@@H]1CN([C@H](C)CO)C(=O)c2cc(NS(=O)(=O)c3ccccc3)ccc2O[C@H]1CN(C)C(=O)Nc1cccc2ccccc12	.	.	.	6.9	.	.
Cc1cc(NCc2ccccn2)n2ncc(-c3ccc(Cl)cc3)c2n1	-36.8	-82.8	59.7	-129.2	58.7	48.9
Cc1cn(-c2cc(C(=O)Nc3ccc(C)c(NC(=O)N4CCNC4=O)c3)cc(C(F)(F)F)c2)cn1	4.5	-0.9	0.4	9.8	-11.6	20.4
C=CCn1c(CNc2ccccc2)nnc1SCC(=O)N/N=C/c1ccc(O)cc1O	1.8	3.0	-0.4	.	86.2*	29.1
COc1ccccc1NS(=O)(=O)c1cc([N+](=O)[O-])ccc1N/N=C/c1c(C)[nH]c2ccccc12	4.2	4.2	.	.	11.1	16.9
c1ccc2c(c1)ccc1ccccc12	-8.7	1.4	.	.	.	6.8
Cc1ccccc1-c1ccc([C@H]2[C@@H](CO)N3CCCCN(C(=O)Nc4cccc(F)c4)C[C@H]23)cc1	.	.	.	99.9*	.	.
O=C(O)c1ccccc1NC(c1ccccc1)c1ccc2cccnc2c1O (stereo not drawn)	-1.5	-0.7	.	70.9*	.	.
C=C(C)C(=O)N1CC2(CC(c3cccc(NC(=O)COc4ccc(Cl)cc4)c3)=NO2)C[C@@H]1C(N)=O (stereo partly drawn)	10.6	4.4	103.7*	-0.3	-13.6	0.3
CCOC(=O)c1cnc(-n2nc(C)cc2C)nc1NCCO	-2.6	-23.5	-4.5	.	.	9.4
O=S(=O)(Cc1ccccc1)N1CCCCN2[C@H](CO)[C@H](c3ccc(-c4cccnc4)cc3)[C@H]2C1	.	.	.	-3.2	.	.
CC(C)NC(=O)N(C)C[C@@H]1Oc2ccc(NC(=O)Cc3ccccc3)cc2C(=O)N([C@@H](C)CO)C[C@@H]1C	.	.	.	-6.0	.	.
COc1ccccc1C#Cc1ccc2c(c1)[C@H]1[C@H](CCN1C(=O)c1ccc(F)cc1)[C@H](CO)N2	.	.	.	28.6	.	.
O=C(C1CC1)N1CC(=O)N2[C@H](CO)[C@@H](c3ccc(Br)cc3)[C@H]2C1	.	.	.	-16.0	.	.
C[C@H]1CCCCO[C@@H](CN(C)S(=O)(=O)c2ccc(Cl)cc2)[C@@H](C)CN([C@@H](C)CO)C(=O)c2cc(NS(=O)(=O)c3ccc(Cl)cc3)ccc2O1	.	.	.	57.4	.	.
COC(=O)c1c(NC(=O)c2ccc(C)c(S(=O)(=O)Nc3ccccc3C)c2)sc2c1CCCC2	21.3	14.2	-3.7	.	75.1*	23.3
O=C(NC(=O)N1CCN(c2cccc(Cl)c2)CC1)c1ccc(Cl)cc1	8.8	5.6	-3.0	-7.5	109.5*	29.1
O=[N+]([O-])c1cc(Cl)c2cccnc2c1O	-9.8	0.5	-14.2	-22.3	97.6*	45.9
COc1ccc(NC(=O)N2CCCCN3[C@@H](CO)[C@@H](c4ccc(C5=CCCC5)cc4)[C@@H]3C2)cc1	.	.	.	81.8*	.	.
O=C(NCCCN1CCOCC1)c1ccc(CNS(=O)(=O)c2ccc(Br)cc2)cc1	-45.3	0.4	-5.3	131.7*	36.5	28.0
O=C(Nc1ccc(Cl)c(Cl)c1)Nc1ccccc1NS(=O)(=O)c1cccs1	3.4	-1.9	30.5	-0.9	99.0*	27.2
SMILES	Shn3 3UTR inh	Gli-Sufu antag	Beta apoptosis	PAX8 inh HTS	CSC inhib	Mdm2-MdmX inh
CCCCCCSc1cccc(-c2nc3cc(C)ccn3c2NC2CCCCC2)c1	20.7	11.9	12.9	23.2	83.3*	21.0
COc1ccc2c3c(n(C)c2c1)[C@@H](CO)N(C(=O)C1CCCC1)CC31CCN(Cc2cccc(F)c2)CC1	.	.	.	47.8	.	.
COc1ccc(NC(=O)c2ccc(Br)o2)cc1	-56.7	-89.2	4.7	-106.8	-1.1	-7.7
CCOc1ccc(C(CN2CCOCC2)C(C)=O)cc1OC (stereo not drawn)	60.2	.	.	101.8*	.	.
O=C(N/N=C/c1ccc([N+](=O)[O-])s1)c1ccncc1	6.5	16.8	-51.8	.	9.1	30.0
O=C(Nc1ccccc1)N1CCCCN2[C@H](CO)[C@H](c3ccc(-c4ccccc4F)cc3)[C@H]2C1	.	.	.	-6.1	.	.
C[C@H](O)C#Cc1ccc([C@@H]2[C@@H](CO)N3CCCCN(S(=O)(=O)c4ccccc4)C[C@H]23)cc1	.	.	.	76.0*	.	.
CC(C)=CCc1c(O)ccc(C(=O)Cc2ccccc2)c1O	-8.0	-0.5	8.4	.	96.6*	23.1
Cn1c(SCC(=O)c2ccccc2)nnc1-c1ccccn1	-130.2	-26.9	-3.4	89.5*	-0.5	5.0
N#Cc1ccc(-c2ccc3c(c2)[C@H]2[C@H](CCN2Cc2cncnc2)[C@H](CO)N3)cc1	.	.	.	-14.8	.	.
COc1ccc([Si](C)(C)[C@@H]2[C@@H](CCO)O[C@]3(C(=O)N4c5c(cc(OC)cc53)C(C)=CC4(C)C)[C@H]2C)cc1	.	.	.	106.2*	.	.
Cc1cc(C(=O)CSc2nnc(-c3cccs3)n2Cc2ccccc2)c(C)n1C	4.5	-6.0	6.5	.	11.9	-9.3
CC(C)c1ccc(COc2ccc(C(=O)N3CCOCC3)cc2)cc1	31.4	-2.8	75.8*	-11.0	7.3	0.5
CCOC(=O)/C=C/C(=O)Nc1cc(S(=O)(=O)Nc2ccc(OC)cc2)ccc1N1CCOCC1	9.5	44.9	.	98.2*	.	30.3
C[C@@H]1CN([C@H](C)CO)C(=O)c2cc(NC(=O)NC3CCCCC3)ccc2O[C@@H](C)CCCCO[C@H]1CN(C)Cc1ccc(C(F)(F)F)cc1	.	.	.	105.1*	.	.
Cc1ccccc1S(=O)(=O)N1CC[C@@H]2[C@@H](CO)Nc3ccc(-c4cccc(F)c4)cc3[C@@H]21	.	.	.	19.8	.	.
C[C@@H]1CCCCO[C@H](CN(C)C(=O)CCCN(C)C)[C@H](C)CN([C@@H](C)CO)C(=O)c2cc(NC(=O)c3ccncc3)ccc2O1	.	.	.	-7.4	.	.
O=C1C=C(N2CCCCC2)c2ccccc2C1=O	45.9	2.2	117.0*	87.2*	97.4*	42.3
CCn1cc(C(=O)NCc2ccco2)c(=O)c2cc(S(=O)(=O)N3CC(C)CC(C)C3)ccc21 (stereo not drawn)	85.0*	12.2	26.4	63.3*	82.7*	37.4
C[C@@H]1CCCCO[C@H](CN(C)C(=O)NC2CCCCC2)[C@H](C)CN([C@@H](C)CO)C(=O)c2cc(NS(=O)(=O)c3ccc(Cl)cc3)ccc2O1	.	.	.	79.6*	.	.
C[C@H]1CN([C@@H](C)CO)C(=O)CCCn2cc(nn2)CO[C@H]1CN(C)C(=O)Nc1ccccc1C(F)(F)F	.	.	.	2.0	.	.
